# Among all 16,000 compounds or so, about 4,000 (25%) were called active. Inconclusive results (about 26%) are left out. These entries were drawn from the full list. Values without a mark were called inactive. Calls follow the shape of the dose curve; as a rule, active = well fitted curve in the direction sought with a large enough effect; inconclusive = small, poorly fitted or top-dose-only effect, or effect the other way; inactive = no such curve, though single readings can be large or run the other way.
# Target: Cytochrome P450 2C9 (Homo sapiens) (UniProt P11712)
# Sequence (P11712 whole entry, looked up): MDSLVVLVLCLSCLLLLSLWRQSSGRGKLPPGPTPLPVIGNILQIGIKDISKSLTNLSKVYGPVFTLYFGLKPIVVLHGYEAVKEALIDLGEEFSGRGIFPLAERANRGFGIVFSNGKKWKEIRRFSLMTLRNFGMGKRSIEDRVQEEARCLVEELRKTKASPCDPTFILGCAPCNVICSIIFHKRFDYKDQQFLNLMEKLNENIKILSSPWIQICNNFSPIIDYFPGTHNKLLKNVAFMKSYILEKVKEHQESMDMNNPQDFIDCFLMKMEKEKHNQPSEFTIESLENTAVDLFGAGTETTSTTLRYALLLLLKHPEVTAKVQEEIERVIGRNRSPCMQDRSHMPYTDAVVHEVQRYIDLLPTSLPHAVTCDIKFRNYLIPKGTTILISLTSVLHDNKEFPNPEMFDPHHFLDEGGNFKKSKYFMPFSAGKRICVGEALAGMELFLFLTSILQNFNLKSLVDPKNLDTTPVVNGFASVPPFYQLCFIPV
# Assay: Cytochrome panel assay with activity outcomes
# Settings: recombinant CYP, pro-luciferin dealkylation, luminescence, p450-cyp2c9; series mostly up to 57.1 µM
# % is scaled to controls: 0 for no effect and ±100 for the full control effect.
SMILES,AC50,"activity, negative = inhibition"
CC(C)CN1CCC2(CC1)CCN(C(=O)c1cccc(F)c1)CC2,inactive,
N[C@@H]1CONC1=O,inactive,
COc1ccc(-c2oc3ccccc3c(=O)c2OC(=O)c2ccc(C)cc2)cc1,1.26 µM (active),
CC(C)(C)c1ccc(C(=O)Nc2ccc(NC(=O)c3ccco3)cc2)cc1,8.91 µM (active),
Cc1cc(C)n2nc(SCc3cc(=O)oc4ccc5ccccc5c34)nc2n1,8.91 µM (active),
O=C(c1cccc(F)c1)N1CCC[C@@]2(CCN(c3ccncc3)C2)C1,inactive,
Cc1ccc(OCC(=O)Nn2cnc3ccccc32)cc1,inactive,
CSc1ccc2c(c1)N(CC[C@H]1CCCCN1C)c1ccccc1S2,inactive,
CCOc1ccc(C(=O)CCC(=O)O)cc1,inactive,
C#CCCCO/N=C1/C[C@@H](O)[C@@H](O)[C@@H]2[C@@H]3C(=O)N(C4CCCCC4)C(=O)[C@H]3CC[C@@H]12,,-15% [at 11.4 µM]
CCN(CC)CCC(=O)Nc1ccc2c(c1)N(C(=O)CN(CC)CC)c1ccccc1CC2,inactive,
CC(C)CN1CCCC2(CCN(C(=O)c3cccc(F)c3)CC2)C1,inactive,
CCNc1ncc2nc(-c3ccc(F)cc3)c(=O)n(C)c2n1,inactive,
CC(C)Oc1ccc(CSC(=N)N)cc1,inactive,
Cn1c(=O)c2[nH]c(SCc3ccccn3)nc2n(C)c1=S,3.16 µM (active),
COc1cc(CNC(=O)CCCC/C=C\C(C)C)ccc1O,2 µM (active),
Cn1c(=O)[nH]c(=O)c2c1nc(CN1CCOCC1)n2Cc1ccccc1,inactive,
Nc1ccc(C(=O)NCC(=O)O)cc1,inactive,
Cc1nn(C)cc1C(C(=O)NC1CCCCC1)N(C(=O)Cc1cccs1)c1ccc(C(C)C)cc1 (centres undefined),25.1 µM (active),
O=C(CCn1c(=S)[nH]c2ccccc2c1=O)NCCCN1CCOCC1,inactive,
Cc1cc(C2(c3cc(C)c(O)c(C(=O)O)c3)OS(=O)(=O)c3ccccc32)cc(C(=O)O)c1O,,14.9% [at 11.4 µM]
C1COC(NC(C2CC2)C2CC2)=N1,inactive,
C[C@H](N=C(NC#N)Nc1ccncc1)C(C)(C)C,inactive,
Nc1c(S(N)(=O)=O)cc(S(N)(=O)=O)cc1S(N)(=O)=O,,-3.4% [at 11.4 µM]
O=C(c1ccncc1)N1CCC[C@@]2(CCN(Cc3ccccc3)C2)C1,inactive,

SMILES,AC50,"activity, negative = inhibition"
O=C(c1ccncc1)N1CCC2(CCN(Cc3nccs3)CC2)CC1,inactive,
CC(Sc1ccc2c(c1)OCCO2)C(=O)Nc1ncc(Cl)cc1Cl (centres undefined),3.98 µM (active),
Cc1cc(SCC(=O)c2ccccc2)nc(SCC(=O)c2ccccc2)n1,0.891 µM (active),
O=C(c1cccc(F)c1)N1CCC2(CCCN(Cc3ccccc3)C2)CC1,inactive,
O=C(O)C1=CCNCC1,inactive,
O=C=Nc1ccc(Cc2ccc(N=C=O)cc2)cc1 (tested in a mixture with another compound),,2.55% [at 11.4 µM]
N[C@@H](CSCc1ccccc1)C(=O)O,,11.8% [at 11.4 µM]
O=C(CC(c1ccccc1)c1ccccc1)Nc1ccc2c(c1)OCCO2,4.47 µM (active),
Cc1cc(C)nc(SCC(=O)N/N=C\c2sccc2C)n1,inactive,
Cc1cc(Cl)ccc1OC(C)C(=O)Nc1ccc(S(=O)(=O)Nc2cnc3ccccc3n2)cc1 (centres undefined),0.631 µM (active),
CO/N=C/c1ccc(N2CCN(C(=O)c3ccc(Cl)cc3Cl)CC2)c([N+](=O)[O-])c1,7.94 µM (active),
COc1ccc(CCn2c(=N)c(C(=O)NCc3ccco3)cc3c(=O)n4ccccc4nc32)cc1,20 µM (active),
Cc1ccccc1NS(=O)(=O)c1cc(C(=O)Nc2cccc(N(C)S(C)(=O)=O)c2)ccc1C,0.794 µM (active),
C[n+]1ccccc1/C=N\O,inactive,
O=C(Nc1cccn(Cc2c(Cl)cccc2Cl)c1=O)c1ccc(Cl)cc1Cl,3.55 µM (active),
COc1ccc(C(=O)OC(C)CN2CCN(C)CC2)cc1OC (centres undefined),inactive,
O=C(O)CCC(=O)c1ccc2sc3ccccc3c2c1,,-2.22% [at 11.4 µM]
COc1ccc(/C=N/NC(=S)NC2CCS(=O)(=O)C2)cc1OC (centres undefined),inactive,
O=C(O)C1CCCCC1C(=O)Nc1cc(Cl)ccc1Cl (centres undefined),inactive,
CCOC(=O)c1[nH]c2ccc(Cl)cc2c1-c1ccccc1,inactive,
CN(Cc1ccccc1)Cn1ccnc1,2.51 µM (active),
CNc1nc(-c2ccccc2OC)nc2ccccc12,,7.89% [at 2.29 µM]
CC(C)OC(=O)c1cccc(C(=O)Oc2ccc(Br)cc2)n1,inactive,
C/C(CCC(=O)OC[C@@H]1O[C@H](C#Cc2ccccc2)C=C[C@@H]1Oc1ccc(C)cc1)=N/OC[C@@H](C)[C@H](OCc1ccccc1)C(C)C,,12.5% [at 11.4 µM]
O=c1[nH]c2ccccc2c2ccccc12,inactive,

SMILES,AC50,"activity, negative = inhibition"
COC(=O)C/C=C\[C@@H](C)[C@@H](/C=N\OC[C@@H](O)COCc1ccco1)OC,,-26.7% [at 11.4 µM]
COC(=O)C/C=C\[C@@H](C)[C@@H](/C=N\O[C@@H](C)c1cn([C@H]2COC[C@H]2O)nn1)NS(=O)(=O)c1ccc(C)cc1,,16% [at 11.4 µM]
C(=Nc1cnc2ccccc2c1)c1ccc2ccccc2n1,,3.29% [at 11.4 µM]
FC(F)(F)c1ccc(N2CCN(c3cc(-c4ccccc4)nc4ncnn34)CC2)nc1,2.24 µM (active),
CN1[C@@H]2CC[C@H]1CC(OC(c1ccccc1)c1ccccc1)C2 (some centres undefined),inactive,
Cc1occc1C(=O)NNC(=O)Cc1ccccc1,inactive,
N=C(N)SCCc1ccc(OCc2ccc([N+](=O)[O-])cc2)cc1,inactive,
N#Cc1sc2nc(-c3cccs3)cc(-c3ccc(Cl)cc3)c2c1N,4.47 µM (active),
Cc1cccc(OCCCC(=O)Nc2ccc(N3CCCCC3)cc2)c1,inactive,
O=C(O)c1c2ccccc2cc2ccccc12,inactive,
O=C(c1cnccn1)N1CCC2(CCCN(c3cccc(-c4ccccc4)c3)C2)CC1,20 µM (active),
Cc1ccc(OC[C@H](O)[C@H](C)NC(C)C)c2c1CCC2,inactive,
CCN(CC)C(=O)c1ccc(O)c(OC)c1,inactive,
N[C@H](C(=O)N[C@@H]1C(=O)N2C(C(=O)O)=C(Cl)CS[C@@H]12)c1ccccc1,,-11.3% [at 25.6 µM]
Cc1[nH]c2ccccc2c1/C=C/c1cc[n+](C)cc1,inactive,
COc1ccc(C2=NOC(C(=O)NCCN3CCOCC3)C2)cc1 (centres undefined),inactive,
O=C1O[C@@H]([C@H](O)[C@H](O)[C@H](O)CO)[C@@H](O)[C@@H]1O,,-8.59% [at 11.4 µM]
C=C1C(=O)O[C@@H]2[C@H]3O[C@]3(C)CCC=C(C)CC[C@@H]12,inactive,
COc1cccc(CNc2ccc3nc(-c4ccc(N)cc4)c(OC)n3n2)c1,inactive,
C/C(CCc1ccc2c(c1)OCO2)=N\N=C1\NC(=O)CC(C(=O)Nc2ccccc2)S1 (centres undefined),7.94 µM (active),
Cc1ccccc1NC(=S)NN1CCN(C)CC1,inactive,
O=C(O)c1ccc(C(=O)c2ccccc2)c(C(=O)O)c1,,21.8% [at 11.4 µM]
CN1CCN(c2nc3c(c(=O)n(C)c(=O)n3C)n2C)CC1,,0.789% [at 11.4 µM]
COc1cccc(-c2cncnc2NCc2cccnc2)c1,,-10.5% [at 2.29 µM]
CCOc1ccc(C(=O)CN2CCN(S(=O)(=O)c3ccc(F)cc3)CC2)cc1,inactive,

SMILES,AC50,"activity, negative = inhibition"
O=c1c2ccc(Cl)cc2nc(-c2cccc(C(F)(F)F)c2)n1O,5.01 µM (active),
Cc1ccc(-c2cc(C(=O)NCc3ccco3)c3ccccc3n2)s1,3.98 µM (active),
C/C(CCC(=O)OC[C@@H]1O[C@H](C#Cc2ccccc2)C=C[C@@H]1Oc1ccc(C)cc1)=N/OC[C@@H](O)[C@H]1O[C@H]2OC(C)(C)O[C@H]2[C@@H]1O,,-25.1% [at 11.4 µM]
Cc1ccc(C(=O)CN(C(=O)c2ccc(Cl)cc2)N2C(=O)c3ccccc3C2=O)cc1,3.16 µM (active),
CCOC(=O)c1c(O)[nH]c(=O)c(CC)c1C,,4.97% [at 11.4 µM]
COc1ccccc1CCn1c(=O)c(-c2cccc(F)c2)nc2cncnc21,2.51 µM (active),
C#CCCCO/N=C1/C[C@@H](O)[C@@H](O)[C@@H]2[C@@H]3C(=O)N([C@@H](C)c4ccccc4)C(=O)[C@H]3CC[C@H]12,,-17.4% [at 11.4 µM]
O=C(O)[C@H](CCc1ccccn1)c1ccccc1,,-5.61% [at 11.4 µM]
CN(C)c1ncc2nc(-c3cccc(C#N)c3)c(=O)n(C[C@H]3CCCO3)c2n1,inactive,
COc1ccc(N(CC(=O)Nc2cccc(C)c2)S(=O)(=O)c2c(C)n[nH]c2C)cc1,1.41 µM (active),
CN(C)C(=O)Oc1cccc([N+](C)(C)C)c1,inactive,
COc1cccc(-c2ccc3ncnc(N(C)C)c3c2)c1,,-9.73% [at 2.29 µM]
CC(=O)NCCc1c[nH]c2ccc(O)cc12,inactive,
NC(=O)C1CCN(C(=O)CN2C(=O)c3ccccc3S2(=O)=O)CC1,inactive,
C/C(CCN1CCCc2nc(C)c(C)cc21)=N\O[C@@H](C)c1cn([C@H](CO)Cc2ccccc2)nn1,,-12.1% [at 11.4 µM]
COc1ccccc1N1CCN(C[C@@H](C(=O)NC(C)(C)C)c2ccccc2)CC1,inactive,
C[C@@H](CN1c2ccccc2Sc2ccccc21)N(C)C,inactive,
CCN(CC)C(=O)CSc1nnc(-c2ccco2)n1N,inactive,
CCOc1ccccc1NC(=O)CSc1nnc(-c2cnccn2)n1C,inactive,
COc1cc(-c2nnc(SCC(=O)Nc3ccc4c(c3)OCCO4)o2)cc(OC)c1OC,1.41 µM (active),
CCN(CC)C(=O)C1CC(=O)N(c2ccc(OC)cc2)C1c1ccc(OC)cc1 (centres undefined),inactive,
S=C(NCc1ccccn1)Nc1cccc(Cl)c1,inactive,
Cc1ccc(C)n1N1C(=O)/C(=C\c2ccc(Cl)cc2)SC1=S,5.01 µM (active),
Cn1c(=O)c2c(ncn2CCO)n(C)c1=O,inactive,

# — PubChem BioAssay AID1851 (National Center for Advancing Translational Sciences (NCATS), 2009)
